# From PubChem BioAssay (NCATS)
# Records with an inconclusive call do not appear. Calls of active or inactive are those of the source. The call rests on the fitted dose curve; in most records, active means well fitted inhibition curve with a large enough effect; inconclusive means small, poorly fitted or top-dose-only effect; inactive means flat fitted curve, though single readings scatter. Where a SMILES comes first, the peptide text is derived from it. Bridges are numbered along the chain shown (N, C = ends). [ ]: non-standard residue; d: D form. The star is where a group is joined. X1 = CCC(C)C(N)C1=NC(C(=O)*)CS1; dOrn = NCCC[C@@H](N)C(=O)O; 2Abz = Nc1ccccc1C(=O)O
# System: KB-3-1
# Test: Cytotoxic Profiling of Annotated Libraries Using Quantitative High-Throughput Screening (AID 1296008); further: nearly all actives have a fitted effect of over 60% in size
# Settings: Five cell lines viability, CellTiter-Glo ATP luminescence, 48-72 h; max response: hits give low values
# From the text: Cell-based phenotypic screening is a commonly used approach to discover biological pathways, novel drug targets, chemical probes and high-quality hit-to-lead molecules. Many hits identified from high-throughput screening campaign are ruled out through a series of follow-up potency, selectivity/specificity, and cytotoxicity assays. Prioritization of molecules with little or no cytotoxicity for a more in-depth downstream evaluation influence the future direction of projects, so cytotoxicity profiling of the screening libraries at early stage is essential for increasing the likelihood of candidate success. […] For the annotated library, we also examined the primary targets and mechanistic pathways regularly associated with cell death. To our knowledge, this is the first study to use high-throughput screening to profile large libraries for cytotoxicity assessment in both normal and cancer cell lines. In summary, the results generated here constitutes a valuable resource for the scientific community and provides insight on identifying cytotoxic compounds with particular mechanisms of action, and prioritizing compounds with suitable cytotoxicity profile for further evaluation.
# A pintool (Kalypsys) was used to transfer 23 nL of compound solution to the 1536-well assay plates. After 48 or 72 hr incubation at 37 degree Celsius, 5% CO2 and 95% humidity, 2.5 uL of CellTiter-Glo (Promega) was dispensed into each well using a dispenser (Aspect Automation, St. Paul, MN) with solenoid valves (Lee Valves, Westbrook CT). Plates were left at room temperature for 10 min before imaging the ATP-coupled luminescence using a ViewLux microplate imager (PerkinElmer, Waltham, MA).
# On the % scale 0 is the no-effect control and ±100 the full control effect; potency means the concentration at half of the fitted maximal effect.
Compound,outcome,max response,Potency
CC1OC(OC2C(CO)OC(OCC3OC(OC(=O)C45CCC(C)(C)CC4C4=CCC6C7(C)CCC(OC8OC(C(=O)O)C(O)C(OC9OC(CO)C(O)C(O)C9O)C8O)C(C)(C)C7CCC6(C)C4(C)CC5)C(O)C(O)C3O)C(O)C2O)C(O)C(O)C1O (stereo not given),inactive,,
C=C[C@H]1[C@H](O[C@@H]2O[C@H](CO)[C@@H](O)[C@H](O)[C@H]2O)OC=C(C(=O)OC)[C@H]1C[C@@H]1N[C@H](C(=O)O)Cc2c1[nH]c1ccccc21,,-4.8% (inactive),
CCC(=O)NCCC1CCc2ccc3c(c21)CCO3 (stereo not given),,-7.29% (inactive),
C=C(C)[C@H]1C[C@@H](O)C(=C)CC[C@@H](O)C(=C)[C@@H](O)C1,inactive,,
CC1CCC2(C(=O)OC3OC(COC4OC(CO)C(O)C(O)C4O)C(O)C(O)C3O)CCC3(C)C(=CCC4C5(C)CCC(O)C(C)(C(=O)O)C5CCC43C)C2C1(C)O (stereo not given),,0.532% (inactive),
COC(=O)c1ccc(O[C@@H]2O[C@H](CO)[C@@H](O)[C@H](O)[C@H]2O)c(OC)c1,,4.82% (inactive),
Cc1cc(CC(C)CC(C)(C)C)n(O)c(=O)c1 (stereo not given) (tested in a mixture with another compound),,29.3% (inactive),
CCC1CC2C(C)=CC3CCCCC3C2(C)C2(OC(=O)C(C)(O)OC2=O)O1 (stereo not given),inactive,,
C=CC1=C(C)C2=CC3=NC(=C(CC(=O)[O-])C4=NC(=C(C)C4=C([O-])[O-])C=c4[n-]c(c(C)c4CC)=CC1=N2)C(CCC(=O)[O-])C3C.[Cu+2].[Na+].[Na+].[Na+] (stereo not given),,-6.08% (inactive),
Cc1cn2c(N)c(Cl)cc(C(=O)NCC3CCN(CC(C)C)CC3)c2n1,,-3.78% (inactive),
O=C(/C=C/c1ccc(O)cc1)OCC1=C[C@@H](O)[C@@H]2C=CO[C@@H](O[C@@H]3O[C@H](CO)[C@@H](O)[C@H](O)[C@H]3O)[C@H]12,inactive,,
CC(=O)OCCC(C)CCC1C(C)(O)CCC2C(C)(C)CCCC21C (stereo not given),inactive,,
CO[C@H]1C=CO[C@@]2(C)Oc3c(C)c(O)c4c(O)c(c5c(nc6cc(C)ccn65)c4c3C2=O)NC(=O)/C(C)=C\C=C[C@H](C)[C@H](O)[C@@H](C)[C@@H](O)[C@@H](C)[C@H](OC(C)=O)[C@@H]1C,,5.41% (inactive),
CCCCC(=O)OCC(=O)[C@]1(O)Cc2c(O)c3c(c(O)c2[C@@H](O[C@H]2C[C@H](NC(=O)C(F)(F)F)[C@H](O)[C@H](C)O2)C1)C(=O)c1c(OC)cccc1C3=O,,,8.2 µM (active)
CCC(C)/C=C(C)/C=C/C1=CC2=C(Cl)C(=O)C(C)(OC(C)=O)C(=O)C2=CN1CCCC(=O)O (stereo not given),inactive,,
CCC(C)C1NC(=O)C2CCCN2C(=O)C(C(C)C)NC(=O)c2ccccc2NC(=O)C(Cc2ccc(O)cc2)NC(=O)C(C)NC(=O)C(C(C)O)NC1=O (stereo not given) (cyclo([2Abz]VPITAY); configuration not given here),inactive,,
CO/N=C(/C(=O)N[C@@H]1C(=O)N2C(C(=O)O)=C(CSC(=O)c3ccco3)CS[C@H]12)c1csc(N)n1,inactive,-14.5% (inactive),
C[C@@H]1C[C@H](O[C@@H]2O[C@H](CO[C@@H]3OC[C@](O)(CO)[C@H]3O)[C@@H](O)[C@H](O)[C@H]2O)CC(C)(C)[C@H]1/C=C/[C@@H](C)O,inactive,,
CC1CC(=O)C2=C(O1)OC1(C)CCC3C(C)(C)C=CC(=O)C3(C)C1C2 (stereo not given),inactive,,

Compound,outcome,max response,Potency
C[C@@H]1O[C@@H](O[C@H]2[C@H](O[C@H]3CC[C@@]4(C)C(CC[C@]5(C)C4CC=C4[C@@H]6CC(C)(C)CC[C@]6(C(=O)O)CC[C@]45C)[C@]3(C)CO)OC[C@H](O)[C@@H]2O)[C@H](O)[C@H](O[C@@H]2OC[C@@H](O)[C@H](O)[C@H]2O)[C@H]1O (stereo not given in full),inactive,,
COC(=O)[C@@]1(O)C=CC[C@@H]2[C@@]3(C)C[C@@H](c4ccoc4)OC(=O)[C@H]3CC[C@]21C,,0.0207% (inactive),
CCC(C)C(N)C1=NC(C(=O)N[C@@H](CC(C)C)C(=O)N[C@H](CCC(=O)O)C(=O)N[C@H](C(=O)N[C@H]2CCCCNC(=O)[C@H](CC(N)=O)NC(=O)[C@@H](CC(=O)O)NC(=O)[C@H](Cc3cnc[nH]3)NC(=O)[C@@H](Cc3ccccc3)NC(=O)[C@H]([C@@H](C)CC)NC(=O)[C@@H](CCCN)NC2=O)[C@@H](C)CC)CS1 (stereo not given in full) (X1-L[dE]IK[dOrn]I[dF]H[dD]N; lactam 4-C),inactive,8.49% (inactive),
C/C(=C/CO)CC[C@@H]1[C@@]2(C)CCC[C@](C)(C(=O)O)C2CC[C@@]1(C)O (stereo not given in full),,3.08% (inactive),
C=C1C2(CCC(=O)OC2(C)C)CC(OC(=O)/C(C)=C/C)C2(C)C13OC14C(=O)OC(C)(C(=O)C12C(=O)OC4C)C3OC(C)=O (stereo not given),,6.83% (inactive),
C=C1C[C@]23C[C@H]1CC[C@H]2[C@]1(C)CCC[C@@]2(CO)C(=O)O[C@H]([C@H]21)[C@@H]3O,,6.36% (inactive),
COC(=O)[C@H](CC1C=NC=N1)NCC12CC3CC(CC(C3)C1)C2 (stereo not given in full),,1.43% (inactive),
COc1cc(C/C(=C/NC(C)=O)N(CC(=O)Cc2ccccc2)C(C)=O)cc2c1OCO2,,7.98% (inactive),
CC(=O)O[C@@H]1C[C@]2(C)[C@@]3(CCC4[C@@]5(C)CC[C@H](O[C@@H]6O[C@H](C(=O)O)[C@@H](O)[C@H](O[C@@H]7O[C@H](CO)[C@H](O)[C@H](O)[C@H]7O[C@@H]7O[C@@H](C)[C@H](O)[C@@H](O)[C@H]7O[C@@H]7OC[C@](O)(CO)[C@H]7O)[C@H]6O[C@@H]6O[C@H](CO)[C@H](O)[C@H](O)[C@H]6O)C(C)(C)C5CC[C@]42C)O[C@@H](O)[C@]12C3CC(C)(C)[C@@H](OC(=O)/C=C/c1ccc(O)c(O)c1)[C@@H]2OC(=O)/C=C/c1ccccc1 (stereo not given in full),inactive,,
C=CCc1ccc(O[C@@H]2O[C@H](CO)[C@@H](O)[C@H](O)[C@H]2O)c(OC)c1,inactive,,
CC1(C)CCCC2(C)C1C(O)C=C(CO)C2(O)C(=O)O (stereo not given),,3.33% (inactive),
C=CC(C)(CC/C=C(\C)CC/C=C(\C)CC(O)/C=C(\C)C(=O)O)O[C@@H]1O[C@H](CO)[C@@H](O)[C@H](O)[C@H]1O[C@@H]1O[C@H](CO)[C@@H](O)[C@H](O)[C@H]1O (stereo not given in full),,5.27% (inactive),
COC1CCCC/C(C)=C/C2C=C(C)C(C)C3C(CC(C)C)NC(=O)C23C(=O)C1 (stereo not given),,5.18% (inactive),
COC(=O)CC[C@@H](C)[C@H]1CC[C@H]2[C@@H]3CC(=O)[C@H]4C[C@H](OC(C)=O)CC[C@]4(C)[C@H]3CC[C@]12C,inactive,,
CO[C@H]1C=C2C(CC[C@H](O[C@@H]3O[C@H](CO)[C@@H](O)[C@@H](O)[C@H]3O)C2(C)C)[C@]2(C)CC[C@]3(C)C([C@H](C)C(O)C(C=C(C)C)O[C@@H]4O[C@H](CO)[C@@H](O)[C@@H](O)[C@H]4O)CC[C@@]3(C)C12 (stereo not given in full),,6.33% (inactive),
CC(CCC1(O)OC2CC3C4CCC5CC(O[C@@H]6O[C@H](CO)[C@@H](O)[C@H](O)[C@H]6O[C@@H]6OC[C@@H](O)[C@H](O)[C@H]6O)C(O)CC5(C)C4CCC3(C)C2C1C)CO[C@@H]1O[C@H](CO)[C@@H](O)[C@H](O)[C@H]1O (stereo not given in full),inactive,,
C[C@H]1CC[C@@]2(OC1)O[C@H]1CC3C4CC=C5C[C@H](O)C[C@@H](O[C@@H]6O[C@@H](C)[C@H](O)[C@@H](O)[C@H]6O[C@@H]6O[C@@H](C)[C@H](O)[C@@H](O)[C@H]6O)[C@]5(C)C4CC[C@]3(C)[C@H]1[C@@H]2C (stereo not given in full),inactive,,
O=C(O)[C@H]1CCCC[C@H]1C(=O)N1CCc2ccccc2[C@H]1CN1C(=O)c2ccccc2C1=O,inactive,,
CC1=C2C(=O)C=C(CO)[C@@H]2[C@H]2OC(=O)[C@H](C)[C@@H]2[C@@H](O)C1,,1.39% (inactive),
